We go through 8 compounds from PubChem BioAssay (Tox21).

The structures appear in SMILES notation. “And” between values parts separate entries of the source, which are not always exact repeats. Identical values can stand only once. Unmarked numbers belong to inactive results. Records with an inconclusive call do not appear. The source made the active and inactive calls. Unless noted, the call rests on the fitted dose curve; in most records, active means well fitted curve in the direction sought with a large enough effect in the repeat runs; inconclusive means weak or mixed curves; inactive means no such curve, though single readings can be large; an effect the other way counts as inactive or inconclusive.

Experiment [1] in a line: qHTS assay to test for compound auto fluorescence at 535 nm (green) in HEK293 cells (AID 720680).
Experiment [2] can be described thus: qHTS assay to test for compound auto fluorescence at 460 nm (blue) in HEK293 cell free culture (AID 720681). The method in brief: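 Compounds were added to cell-free DMEM with 10% FBS and fluorescence read directly. The blue channel used 405 nm excitation and 460 nm emission, with triamterene as the reference fluorophore.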
Experiment [3] in a line: qHTS assay to test for compound auto fluorescence at 535 nm (green) in HEK293 cell free culture (AID 720682). The method in brief:
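No cells present: wells hold DMEM supplemented with 10% FBS, into which compound or vehicle is pinned. Green emission is then recorded (485 nm excitation, 535 nm emission) and scaled to fluorescein.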

Experiment [4] is described as follows: qHTS assay to test for compound auto fluorescence at 590 nm (red) in HEK293 cell free culture (AID 720683). The method in brief: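 Cell-free wells of DMEM with 10% FBS received compound, and intrinsic fluorescence was read at excitation/emission 540/590 nm. Values expressed as equivalence to Rose Bengal sodium.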
Experiment [5] in a line: qHTS assay to test for compound auto fluorescence at 590 nm (red) in HepG2 cell free culture (AID 720684). In outline: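 Compounds are added to culture medium (MEM, 10% FBS) lacking cells, then fluorescence is read at excitation 540 nm, emission 590 nm, with Rose Bengal sodium as the equivalency standard.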
Experiment [6] is described as follows: qHTS assay to test for compound auto fluorescence at 535 nm (green) in HepG2 cell free culture (AID 720686).
Experiment [7] can be described thus: qHTS assay to test for compound auto fluorescence at 460 nm (blue) in HepG2 cells (AID 720687). The method in brief: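 HepG2 cells in MEM with 10% FBS, attached overnight at 37 C, were exposed to compound or DMSO for 1 hr at 37 C, 5% CO2. Blue fluorescence was read at 405/460 nm, with triamterene as reference fluorophore.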
In experiment [8] the target is Glucocorticoid receptor (Homo sapiens) (UniProt P04150). As to the kind of experiment: qHTS assay to identify small molecule antagonists of the glucocorticoid receptor (GR) signaling pathway (AID 720692; active means well fitted inhibition curve with a large enough effect in the signal ratio in the repeat runs, not every such curve was filed as active; the % refers to the signal ratio; further: potency means the concentration at half of the fitted maximal effect). The method in brief:
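HeLa GR-bla cells; cmpd + dex 5 nM final, 18 h 37 C; LiveBLAzer B/G FRET substrate 2 h RT; fluorescence intensity read. Antagonist mode, qHTS.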

The nature of experiment [9]: qHTS assay to identify small molecule antagonists of the glucocorticoid receptor (GR) signaling pathway - cell viability counter screen (AID 720693). Further: nearly all actives have a fitted effect of over 55% in size. Further: potency means the concentration at half of the fitted maximal effect.
Experiment [10] can be described thus: qHTS assay for identifying genotoxic compounds that show differential cytotoxicity against isogenic chicken DT40 cell lines with known DNA damage response pathways - wild type cell line (AID 743012). Further: nearly all actives have a fitted effect of over 60% in size. Further: potency means the concentration at half of the fitted maximal effect. In outline: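 Wild type DT40, 300 cells/well, ~0.5 h settle at 37 C/5% CO2; compounds in DMSO added by pintool; 40 h at 37 C/5% CO2; CellTiter-Glo, 30 min RT; luminescence.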

Experiment [11] in a line: qHTS assay for identifying genotoxic compounds that show differential cytotoxicity against isogenic chicken DT40 cell lines with known DNA damage response pathways - Rev3 mutant cell line (AID 743014). Further: potency means the concentration at half of the fitted maximal effect; nearly all actives have a fitted effect of over 55% in size.
Experiment [12] is described as follows: qHTS assay for identifying genotoxic compounds that show differential cytotoxicity against isogenic chicken DT40 cell lines with known DNA damage response pathways - Rad54/Ku70 mutant cell line (AID 743015). Further: potency means the concentration at half of the fitted maximal effect; nearly all actives have a fitted effect of over 60% in size.
Experiment [13] in a line: qHTS assay to identify small molecule antagonists of the androgen receptor (AR) signaling pathway using the MDA cell line - cell viability counter screen (AID 743041; further: nearly all actives have a fitted effect of over 45% in size). In outline: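 Same-well cytotoxicity was assessed by CellTiter-Fluor in MDA-kb2 AR-luc cells after 16 h of compound treatment under R1881 agonism.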
Experiment [14] has as its target Glucocorticoid receptor (Homo sapiens) (UniProt P04150). As to the kind of experiment: qHTS assay to identify small molecule agonists of the glucocorticoid receptor (GR) signaling pathway (AID 720691; active means well fitted activation curve with a large enough effect in the signal ratio in the repeat runs, not every such curve was filed as active; the % refers to the signal ratio). The following applies: GR-bla HeLa, beta-lactamase reporter ratio, 18 h; activation: at 62.4 µM (top of the series). The method in brief: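 Fluorescence intensity from LiveBLAzer B/G FRET substrate (2 h, room temperature) reports beta-lactamase expression driven by the glucocorticoid response element in GR-bla HeLa cells after 18 h compound exposure at 37 C.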

Experiment [15] can be described thus: qHTS assay to identify small molecule antagonists of the androgen receptor (AR) signaling pathway - cell viability counter screen (AID 743033; further: nearly all actives have a fitted effect of over 45% in size).
Experiment [16] can be described thus: qHTS assay to test for compound auto fluorescence at 460 nm (blue) in HepG2 cell free culture (AID 720685). The method in brief:
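Compound (23 nL) or DMSO pinned into cell-free MEM with 10% FBS; blue fluorescence read at 405/460 nm excitation/emission, expressed as auto-fluorescence equivalency to triamterene.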

In experiment [17] the target is Androgen receptor (Homo sapiens) (UniProt P10275). As to the kind of experiment: qHTS assay to identify small molecule agonists of the androgen receptor (AR) signaling pathway (AID 743036; active means well fitted activation curve with a large enough effect in the signal ratio in the repeat runs, with a control signal flat, not every such curve was filed as active; the % refers to the signal ratio). The method in brief:
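Quantitative HTS of the Tox21 10K library in HEK293 cells bearing a stably integrated UAS-controlled beta-lactamase reporter. Compound exposure lasted 16 h at 37C. Reporter activity was detected by FRET substrate fluorescence after 2 h at room temperature.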

Experiment [18] has the same target. In words: qHTS assay to identify small molecule antagonists of the androgen receptor (AR) signaling pathway using the MDA cell line (AID 743042; further: nearly all actives have a fitted effect of over 55% in size). The method in brief:
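MDA-kb2 breast carcinoma cells carrying MMTV-luciferase (AR/GR responsive) were co-treated with compounds and the agonist R1881 for 16 h at 37C. Inhibition read as ONE-Glo luminescence; CellTiter-Fluor fluorescence measured in parallel for cytotoxicity.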

Experiment [19] shares this target. As to the kind of experiment: qHTS assay to identify small molecule antagonists of the androgen receptor (AR) signaling pathway (AID 743035; active means well fitted inhibition curve with a large enough effect in the signal ratio in the repeat runs, not every such curve was filed as active; the % refers to the signal ratio). In outline: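 Fluorescence from a beta-lactamase FRET substrate (LiveBLAzer B/G, 2 h, room temperature) measured inhibition of R1881-stimulated signaling in GeneBLAzer AR-UAS-bla HEK293 cells exposed to compound for 16 h at 37C.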

Sequence of Androgen receptor (Homo sapiens) (P10275 whole entry, looked up): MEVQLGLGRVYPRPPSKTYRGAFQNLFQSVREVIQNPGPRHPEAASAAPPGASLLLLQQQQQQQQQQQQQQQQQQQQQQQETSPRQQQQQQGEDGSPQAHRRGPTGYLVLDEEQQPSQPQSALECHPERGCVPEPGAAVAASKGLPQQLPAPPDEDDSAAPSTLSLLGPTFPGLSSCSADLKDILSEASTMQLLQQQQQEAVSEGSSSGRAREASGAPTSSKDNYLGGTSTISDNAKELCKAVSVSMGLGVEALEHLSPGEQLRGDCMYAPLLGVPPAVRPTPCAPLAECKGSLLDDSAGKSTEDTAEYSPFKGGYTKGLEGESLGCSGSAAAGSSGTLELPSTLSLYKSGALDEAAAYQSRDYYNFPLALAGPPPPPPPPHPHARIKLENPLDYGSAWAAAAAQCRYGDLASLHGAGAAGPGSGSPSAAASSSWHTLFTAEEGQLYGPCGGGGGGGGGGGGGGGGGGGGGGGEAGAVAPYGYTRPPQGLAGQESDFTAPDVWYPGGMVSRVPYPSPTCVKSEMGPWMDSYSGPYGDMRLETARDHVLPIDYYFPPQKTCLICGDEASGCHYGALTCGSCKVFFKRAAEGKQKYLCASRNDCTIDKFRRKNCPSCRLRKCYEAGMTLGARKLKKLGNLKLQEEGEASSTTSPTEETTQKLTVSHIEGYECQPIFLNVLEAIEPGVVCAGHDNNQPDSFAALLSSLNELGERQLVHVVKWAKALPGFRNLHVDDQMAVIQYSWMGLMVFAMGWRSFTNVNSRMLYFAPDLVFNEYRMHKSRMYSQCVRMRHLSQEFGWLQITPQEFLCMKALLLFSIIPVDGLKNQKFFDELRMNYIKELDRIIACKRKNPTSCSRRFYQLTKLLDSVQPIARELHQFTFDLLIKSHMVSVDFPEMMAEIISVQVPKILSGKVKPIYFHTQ
Sequence of Glucocorticoid receptor (Homo sapiens) (P04150 whole entry, looked up): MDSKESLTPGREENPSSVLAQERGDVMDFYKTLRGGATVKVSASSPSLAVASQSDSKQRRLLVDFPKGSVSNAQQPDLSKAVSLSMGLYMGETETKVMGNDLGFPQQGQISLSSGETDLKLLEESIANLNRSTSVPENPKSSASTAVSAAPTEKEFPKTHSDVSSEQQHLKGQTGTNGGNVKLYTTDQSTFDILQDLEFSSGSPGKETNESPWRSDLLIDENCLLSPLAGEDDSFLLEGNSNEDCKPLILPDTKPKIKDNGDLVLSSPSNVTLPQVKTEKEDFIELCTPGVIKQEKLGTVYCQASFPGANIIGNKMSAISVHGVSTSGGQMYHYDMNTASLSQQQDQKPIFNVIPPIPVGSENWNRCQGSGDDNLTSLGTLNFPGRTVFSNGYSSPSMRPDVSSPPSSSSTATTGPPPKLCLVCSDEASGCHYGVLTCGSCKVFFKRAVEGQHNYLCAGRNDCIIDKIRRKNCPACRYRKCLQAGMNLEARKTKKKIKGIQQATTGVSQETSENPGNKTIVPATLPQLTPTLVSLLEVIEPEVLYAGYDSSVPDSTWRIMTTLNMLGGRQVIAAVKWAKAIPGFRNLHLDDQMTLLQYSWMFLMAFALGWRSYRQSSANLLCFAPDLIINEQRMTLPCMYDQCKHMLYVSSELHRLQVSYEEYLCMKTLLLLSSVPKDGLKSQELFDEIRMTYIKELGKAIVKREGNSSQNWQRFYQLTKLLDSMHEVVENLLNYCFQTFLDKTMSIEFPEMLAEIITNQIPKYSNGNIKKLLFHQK

Turning to `CCCCCCC(C)Nc1ccc(Nc2ccccc2)cc1` (stereo not drawn), the Potency result in [1], in experiment [2], in [3], in experiment [4], in [5] and in experiment [6] was “inactive” in each case. Also, the Potency result in experiment [7] and in experiment [13] was “inactive” each time. In addition, the Potency in experiment [8] was 43.6 µM (active); in experiment [9], 49 µM (active); in experiment [10], 17.2 µM (active); in [11], 15.4 µM (active); in experiment [12], 17.2 µM (active).

For `Nc1cc(Cl)c([N+](=O)[O-])cc1O`, the Potency entry in experiment [1], in experiment [2], in [3], in experiment [4], in [5] and in experiment [6] was “inactive” each time. For the same compound, the Potency result in experiment [14], in experiment [8], in experiment [9] and in experiment [15] was “inactive” in each case.

Consider `Oc1ccc(-c2ccccc2)c(Cl)c1`, for which the Potency entry in [1], in [2], in experiment [4], in experiment [5], in experiment [16] and in experiment [6] was “inactive” each time. The Potency entry in experiment [7], in experiment [14], in experiment [8], in [9], in experiment [10] and in experiment [13] was “inactive” each time. Further, the Potency result in experiment [18] is “inactive”. The Potency in [11] and in experiment [12] was 30.6 µM (active) each time. In addition, the result in experiment [17] was inactive.

Take `S=P(N1CC1)(N1CC1)N1CC1`: the Potency entry in [1], in experiment [2], in experiment [3], in experiment [4], in experiment [5] and in experiment [6] was “inactive” each time. In addition, the Potency result in experiment [7], in experiment [14], in experiment [8], in experiment [9], in experiment [15] and in experiment [13] was “inactive” each time. In addition, the Potency in experiment [10] is 21.1 µM (active); in experiment [11] it was 944 nM (active) and 319 nM (active); in experiment [12], 26.6 µM (active) and 11.4 µM (active).

`CCCCCCCCCCCCCCNCCO`: the Potency result in [1], in experiment [2], in experiment [3], in experiment [4], in [5] and in [6] was “inactive” throughout. Besides, the Potency entry in experiment [7], in experiment [9], in experiment [15] and in experiment [13] was “inactive” in each case. The Potency in experiment [10] was 11.9 µM (active); in experiment [11] it was 21.1 µM (active); in experiment [12] it was 11.9 µM (active).

`CN(Cc1cc(Br)cc(Br)c1N)C1CCCCC1`: the Potency entry in [1], in experiment [2], in [3], in experiment [4], in experiment [5] and in [6] was “inactive” each time. Also, the Potency result in experiment [7], in experiment [14], in experiment [8], in experiment [9] and in experiment [13] was “inactive” each time. For the same compound, the results for the Potency in experiment [10], in experiment [11] and in [12] were 10.6 µM (active), 6.68 µM (active) and 10.6 µM (active), respectively.

As to `Cc1occc1SSc1ccoc1C`, the Potency entry in experiment [1], in [2], in [3], in experiment [4], in experiment [5] and in [6] was “inactive” throughout. For the same compound, the Potency result in experiment [7], in experiment [14], in experiment [9], in experiment [15] and in experiment [13] was “inactive” in each case. In addition, the Potency is 19.3 µM (active) in [10], 19.3 µM (active) in [11] and 15.4 µM (active) in [12].

For `COc1ccccc1OCCNCC(O)COc1cccc2[nH]c3ccccc3c12` (stereo not drawn), the Potency entry in experiment [1], in experiment [2], in [3], in experiment [4], in [5] and in experiment [6] was “inactive” in each case. For the same compound, the Potency result in experiment [7], in [14], in experiment [9] and in [19] was “inactive” in each case. The Potency in experiment [11] and in experiment [12] was 29.8 µM (active) throughout. Moreover, in [17], the result was inactive.
